Shown is part of a subset that was picked to be rich in hits.
AMPAR-TARP mod: GluA2-stargazin AMPA receptor complex modulation. AID 1259245. HEK293 GluA2+stargazin, membrane potential dye (FDSS), glutamate EC50; hits were called plate by plate, in both directions. calls only at 30 µM. actives 3.5% (n = 40,000). O88602+P19491;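 active means any of four per-well response measures lying three or more SD from its plate-wide compound average, in either direction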
GIRK2 act: Activates human GIRK2-containing potassium channels; P48051; HEK293 GIRK2/NPY4 cells, thallium flux fluorescence; activation (% efficacy), % for hits at 37.5 µM; 34,000 tested, under 10 active; AID 1259324;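 active means primary screen hit, no activity in plain HEK293 cells, and in GIRK2-only cells above 5% efficacy rising with concentration; inactive means the rest, including fluorescent compounds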;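 further: efficacy is normalized control-subtracted fluorescence 15 s after thallium addition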
Each line names hits and unclear results; the compound was inactive in the other large screens.

Cc1ccc(-n2ccnc2N2CCN(C(=O)CCCc3ccccc3)CC2)cc1	AMPAR-TARP mod active
O=S(=O)(NC1CCCC1)c1cccc2cnccc12	AMPAR-TARP mod active
O=C(c1cc2cc([N+](=O)[O-])ccc2s1)N(CCN1CCOCC1)c1nc2ccc(F)cc2s1	AMPAR-TARP mod active (no result: GIRK2 act)
COCCNC(=O)Cn1nc2c(c1NC(=O)Cc1cccc3ccccc13)CSC2	none
COCCn1c(-n2nc(C)cc2C)nc2c1c(=O)n(CCN1CCOCC1)c(=O)n2C	none
COc1ccc(Cl)cc1NC(=O)NCC1CCN(C(=O)Nc2ccc(F)cc2)CC1	none
COc1ccc(-c2ccc(=O)n(CCNC(=O)c3ccc(S(=O)(=O)N4CCCCC4)cc3)n2)cc1	AMPAR-TARP mod active (no result: GIRK2 act)
COc1ccc(-c2nnc(NC(=O)c3ccn(C)n3)o2)cc1OC	none
O=C(COc1ccccc1C1CC(c2cccs2)=NN1C(=O)c1ccccc1)N1CCCC1 (centres undefined)	none (no result: GIRK2 act)
COc1ccc(C(=O)Nc2ccc(C)c(N3CCCCC3=O)c2)c(OC)c1	none (no result: GIRK2 act)
COc1ccc(C(=O)Nc2ccc(S(=O)(=O)Nc3cc(C)on3)cc2)c(OC)c1	none (no result: GIRK2 act)
CCCC(CCC)C(=O)N1CCN(c2nccn2C)CC1	none (no result: AMPAR-TARP mod)
CCn1c(SCc2nc(-c3cccc(Br)c3)no2)nc2ccccc2c1=O	none (no result: GIRK2 act)
COc1ccc(S(=O)(=O)Nc2nc(C(=O)Nc3ccc(C(C)C)cc3)cs2)cc1	AMPAR-TARP mod active
CC(C)(C)NC(=O)NCCC1CCCCN1S(=O)(=O)c1ccccc1 (centres undefined)	AMPAR-TARP mod active (no result: GIRK2 act)
Cc1ccc(S(=O)(=O)N2CC3(COC(C)(C)OC3)C2)cc1	none
COc1cccc2sc(NC(=O)c3cc(C)nn3C)nc12	AMPAR-TARP mod active
CSCCn1c(=NC(=O)c2cc(C)no2)sc2cc3c(cc21)OCCO3	AMPAR-TARP mod active
Cc1cc(N2CCOCC2)nc(SCCC#N)n1	none
COc1cccc(CCNC(=O)CC2CCCCN2S(=O)(=O)c2ccc(Cl)cc2)c1 (centres undefined)	AMPAR-TARP mod active (no result: GIRK2 act)
O=c1c(SCc2ccc(Cl)cc2)nccn1-c1ccc(F)cc1	none
CCCC(=O)Nc1ccc(O)c(C(=O)/C=C/c2ccc(C(=O)O)cc2)c1	none (no result: GIRK2 act)
CC(C)c1nnc(C2CCN(C(=O)C34CC5CC(CC(C5)C3)C4)CC2)o1	none
CCn1nc(C(=O)Nc2nc3c(C(C)C)cccc3s2)cc1C	none (no result: AMPAR-TARP mod)
COc1ccc(S(=O)(=O)N2CCCOC2CNC(=O)C(=O)NCCN2CCOCC2)cc1 (centres undefined)	none (no result: GIRK2 act)
COc1ccc(-c2nnc3ccc(OCCNC(=O)c4cccs4)nn23)cc1OC	none
O=C(NCC1CCN(C(=O)c2ccccc2F)CC1)c1ccc2nsnc2c1	none
O=C(Cc1cccs1)N1CCN(c2ccc(-c3ccccn3)nn2)CC1	AMPAR-TARP mod active
CNC(=O)C(=O)NCC(c1cccc2ccccc12)N(C)C (centres undefined)	none (no result: AMPAR-TARP mod)
COc1cc2ccccc2cc1C(=O)Nc1sc2c(c1-c1nc3ccccc3s1)CCN(C)C2	none (no result: GIRK2 act)
O=C(Cc1cccs1)NNC(=O)c1cccn(Cc2ccc(Cl)c(Cl)c2)c1=O	AMPAR-TARP mod active
COc1cn(CC(=O)NCc2ccccc2)c(CSc2nc(C)cc(C)n2)cc1=O	none
O=C(CCCS(=O)(=O)c1ccccc1)Nc1nc2ccccc2s1	none
CN(C)C(=O)Cc1ccc(NC(=O)Cc2ccc(Cl)cc2)cc1	none
CCCC(=O)N(CCN1CCOCC1)c1nc2c(OC)ccc(OC)c2s1	AMPAR-TARP mod active (no result: GIRK2 act)
COc1ccc(NC(=O)C(=O)NCC(c2cccs2)N2CCOCC2)cc1 (centres undefined)	none
NC(=O)CSc1nc(-c2ccccc2)c(NC(=O)c2cccc(Cl)c2)s1	AMPAR-TARP mod active
O=[N+]([O-])c1cc(/C=C/c2ccc3cccc(O)c3n2)ccc1O	AMPAR-TARP mod active (no result: GIRK2 act)
CCOc1ccc(-c2nc(Cn3ccn4nc(-c5ccc(OC)cc5)cc4c3=O)c(C)o2)cc1	none
C=CCNC(=O)CSc1nnc(-c2cn(C)nc2OC)n1C	none
O=C(NCCOc1ccc(F)cc1)c1ccc([N+](=O)[O-])cc1	none
O=C(NCC(O)C1CCCCC1)c1cccc(Cl)c1 (centres undefined)	none (no result: GIRK2 act)
OC(COc1ccc(-c2ccccc2)cc1)CN1CCN(c2ccccn2)CC1 (centres undefined)	none (no result: GIRK2 act)
Cc1ccc(S(=O)(=O)N2CCCCC2CC(=O)NC2CCCCCC2)cc1 (centres undefined)	AMPAR-TARP mod active (no result: GIRK2 act)
Cn1c(=O)[nH]c(=O)c2c1nc(N=Nc1c(O)[nH]c3ccccc13)n2CCc1ccccc1	none (no result: GIRK2 act)
C=C(C)Cn1c(=O)c2c(nc3n(-c4cc(OC)ccc4OC)c(-c4ccccc4)cn23)n(C)c1=O	AMPAR-TARP mod active
CN(C)CCNC(=O)C(=O)Nc1ccc([N+](=O)[O-])cc1	none (no result: GIRK2 act)
O=C(CCCS(=O)(=O)c1ccccc1)Nc1nc(-c2cc([N+](=O)[O-])cs2)cs1	AMPAR-TARP mod active
COc1ccc(C(=O)NNC(=O)c2ccc(=O)n(Cc3ccccc3)c2)c(OC)c1	AMPAR-TARP mod active
COc1ccc(S(=O)(=O)N2CCN(c3ccc(C)cc3C)CC2)cc1C	none (no result: GIRK2 act)
O=C(NCC1CCN(Cc2cccs2)CC1)c1c(F)cccc1Cl	none (no result: AMPAR-TARP mod)
C=CCc1c(C)nc2c(-c3ccccc3)cnn2c1N1CCN(CCO)CC1	none
Cc1ccc(-n2nc3c(c2NC(=O)C(=O)NCc2ccccc2)CS(=O)(=O)C3)c(C)c1	none
Cc1nc(NCC2CCCO2)nc(Nc2ccc(F)cc2)c1[N+](=O)[O-] (centres undefined)	none
COc1ccc(NC(=O)NCC(O)Cc2ccccc2)cc1OC (centres undefined)	none
CSc1nn(CC(=O)Nc2ccc(Cl)cc2)c(N)c1S(=O)(=O)c1ccccc1	AMPAR-TARP mod active (no result: GIRK2 act)
COc1ccc(-c2nnc(-c3ccncc3)o2)cc1OC	AMPAR-TARP mod active (no result: GIRK2 act)
COc1ccc(S(=O)(=O)N2CCCCC2CC(=O)NC2CCCCC2)cc1 (centres undefined)	none (no result: GIRK2 act)
CC(C)(C)N1CC(c2nc3ccccc3n2Cc2ccccc2)CC1=O (centres undefined)	AMPAR-TARP mod active (no result: GIRK2 act)
CC1=C(C(=O)OC(C)(C)C)C(c2ccccc2F)NC(=O)N1 (centres undefined)	AMPAR-TARP mod active (no result: GIRK2 act)
CC(C)n1c(=O)c2nscc2n(CC(=O)Nc2ccc(Br)cc2)c1=O	AMPAR-TARP mod active
CCCc1nnsc1C(=O)N1CCN(Cc2nc(-c3ccc(F)cc3)cs2)CC1	AMPAR-TARP mod active
COc1cccc(CCNC(=O)CC2CCCCN2S(=O)(=O)c2ccccc2)c1 (centres undefined)	none (no result: GIRK2 act)
Cc1cc(NC(=O)C(=O)NCC2CCN(C(C)C)CC2)c2ccccc2n1	AMPAR-TARP mod active
O=C(c1ccc([N+](=O)[O-])s1)N(CCN1CCOCC1)c1nc2c(F)cccc2s1	none
CCOc1ccc2nc(N(CCN3CCOCC3)C(=O)c3ccnn3C)sc2c1	none
Cc1ccc(C(=O)N2CCN(c3nc(C)cc(N4CCCCC4)n3)CC2)cc1	none (no result: GIRK2 act)
COc1cc(N2CCN(C(=O)c3ccc(C(F)(F)F)cc3)CC2)nc(OC)n1	none
O=S(=O)(NCC#CCN1CCc2ccccc2C1)c1ccc2ccccc2c1	none
CN1CCN(C(CNS(=O)(=O)c2ccc(F)c(C(F)(F)F)c2)c2ccc3c(c2)OCO3)CC1 (centres undefined)	none (no result: GIRK2 act)
O=S(=O)(/C=C/c1ccccc1)N1CCC(COCc2ccc(Cl)cc2)CC1	none
COC(=O)N1CCC(CNC(=O)/C=C/c2cccs2)CC1	none
COc1ccc(-c2nnc(NC(=O)c3cc(C)nn3C)o2)cc1OC	AMPAR-TARP mod active
O=S(=O)(c1cccs1)N1CCN(c2ccc(-c3ccccc3)nn2)CC1	none
Cc1cc(N2CCCCC2)nc(N2CCN(C(=O)c3ccc(C)c(C)c3)CC2)n1	none (no result: GIRK2 act)
